Screens (PubChem)
MBNL1 CUG block – MBNL1-poly(CUG) RNA binding inhibition; Q9NR56; TR-FRET MBNL1-His/biotin-(CUG)12 binding, 665/545 ratio; Potency, µM (top dose mostly 57.5 µM), inactives show at the top dose activity change, negative = inhibition, hits mostly inhibitors; 0.036% of 280,000 active; AID 2675; active means well fitted inhibition curve with a large enough effect in the signal ratio, with a control signal flat, not every such curve was filed as active; inconclusive means small, poorly fitted or top-dose-only effect, or effect the other way, or a change in a side signal; inactive means no such curve, though single readings can be large or run the other way; the % refers to the signal ratio; further: potency means the concentration at half of the fitted maximal effect; on the % scale 0 is the no-effect control and ±100 the full control effect
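His-tagged MBNL1 binding to biotinylated (CUG)12 RNA was measured by TR-FRET using terbium anti-His antibody (0.055 ng/ul final) and streptavidin-XL665 (5 nM final). Compounds were titrated 92 nM to 58 uM; 60 min at room temperature.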
hERG WT inh – KCNH2 (human, wildtype) channel inhibition; Q12809; U2OS, BacMam KCNH2, thallium flux FluxOr; active compounds read low; activity change, % at 1.84 µM; 0.37% of 340,000 active; AID 720551;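 active means maximum activity change below -70%; inconclusive means maximum activity change between -70% and -50%; inactive means maximum activity change above -50%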; further: on the % scale 0 is the no-effect control and ±100 the full control effect
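U2OS cells transduced with wild-type KCNH2 virus are loaded with FluxOr dye for 45 min, and thallium flux is measured in kinetic reads before and after stimulation buffer. Rate constants are normalized to DMSO controls.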
PLK1 PBD block – inhibitors of human PLK1 polo-box domain binding | P53350 | Plk1 PBD binding of FITC phosphopeptide, fluorescence polarization | Potency, µM, for the others: max response, negative = inhibition, most hits filed as inhibitors | 2.8% of 360,000 active; further: potency means the concentration at half of the fitted maximal effect; series mostly up to about 57 µM; on the % scale 0 is the no-effect control and ±100 the full control effect; nearly all actives have a fitted effect of over 65% in size
VDR inh – blocks the human vitamin D receptor. P11473. VDR-SRC2-3 peptide fluorescence polarization, 2 h. Potency, µM, for inactives: max response, negative = inhibition, most hits filed as inhibitors. 0.93% of 400,000 active. AID 504847; further: potency means the concentration at half of the fitted maximal effect; on the % scale 0 is the no-effect control and ±100 the full control effect
Target sequence (P11473 whole entry, looked up): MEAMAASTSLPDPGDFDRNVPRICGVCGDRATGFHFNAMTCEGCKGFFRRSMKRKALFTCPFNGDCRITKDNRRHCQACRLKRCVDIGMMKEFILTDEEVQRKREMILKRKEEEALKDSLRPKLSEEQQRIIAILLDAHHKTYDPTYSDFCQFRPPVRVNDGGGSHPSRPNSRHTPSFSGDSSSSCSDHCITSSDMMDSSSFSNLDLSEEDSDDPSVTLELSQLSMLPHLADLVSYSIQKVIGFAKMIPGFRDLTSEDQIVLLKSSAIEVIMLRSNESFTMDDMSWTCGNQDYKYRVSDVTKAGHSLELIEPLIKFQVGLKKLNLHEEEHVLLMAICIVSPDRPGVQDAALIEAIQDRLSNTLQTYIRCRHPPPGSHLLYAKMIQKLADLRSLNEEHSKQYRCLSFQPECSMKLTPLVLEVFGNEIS
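FP read-out; VDR + SRC2-3 coactivator peptide; 23 nl compound by pintool; 2 h RT incubation; reagents held at 4 deg C, protected from light.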
CBFb RUNX1 block – CBF-beta/RUNX1 interaction disruption; 230,000 tested, under 10 active; AlphaScreen CBFb-His/RUNX1-biotin binding, biochemical; Potency, µM (highest dose often 59.8 µM), inactives show at the top dose activity, negative = inhibition, usual class: inhibitors; Q01196+Q13951; further: % of control where 0% means no effect
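AlphaScreen proximity signal reports loss of binding between His-tagged CBF-beta and biotin-labelled RUNX1, each at 30 nM. Proteins are pre-associated for 20 minutes, compounds added for 15 minutes, then beads for 90 minutes, all at ambient temperature.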
KCNH2 3.1 block – KCNH2 3.1 (human) potassium channel inhibition. AID 720553. 0.95% of 340,000 active. activity change, % (tested at about 1.8 µM). U2OS KCNH2 3.1, thallium flux FluxOr; active compounds read low;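 active means maximum activity change below -70%; inconclusive means maximum activity change from -70% to -50%; inactive means maximum activity change above -50%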;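 further: thallium influx rate constant from kinetic fluorescence after stimulation buffer; on the % scale 0 is the no-effect control and ±100 the full control effect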
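U2OS cells transduced with KCNH2 3.1 mutant virus (1.77 x 10^8 /mL, 4 h), plated overnight at 37 C, loaded 45 min with FluxOr dye plus Red40 quencher. Thallium flux rate constant from kinetic reads after stimulation buffer, normalised to controls.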
An asterisk follows results filed as active. Only some compounds are listed: those with a hit (about 3.8% of all), similar ones and a draw of the others. Unless noted, the call rests on the fitted dose curve; in most records, active means well fitted curve in the direction sought with a large enough effect; inconclusive means small, poorly fitted or top-dose-only effect, or another doubt; inactive means no such curve, though single readings can be large; an effect the other way counts as inactive or inconclusive.

How did COc1ccc(C)cc1NC(=O)CN1CCN(c2ccccn2)CC1 do in these assays?
MBNL1 CUG block: 0%; hERG WT inh: 9; PLK1 PBD block: 27µM*; VDR inh: inconclusive; KCNH2 3.1 block: 9

How did CN(C)/C=C1\NC(=S)N(c2ccc(Cl)cc2)C1=O do in these assays?
MBNL1 CUG block: 26%; hERG WT inh: 7; PLK1 PBD block: 27µM*; VDR inh: 1%; CBFb RUNX1 block: 2%; KCNH2 3.1 block: 14

What do the screens show for `CC(OC(=O)c1cc(O)c2ccccc2c1O)C(=O)Nc1ccc(C(N)=O)cc1` (centres undefined)?
hERG WT inh: -7; PLK1 PBD block: 6.7µM*; VDR inh: inconclusive; KCNH2 3.1 block: -12

How did CCOc1ccc2nc(NC(=O)CN3CCC(n4nnc5cc(C(F)(F)F)ccc54)CC3)sc2c1 do in these assays?
MBNL1 CUG block: -2%; hERG WT inh: -2; PLK1 PBD block: 4%; VDR inh: -2%; CBFb RUNX1 block: 1%; KCNH2 3.1 block: -79*

What do the screens show for `CCc1ccc(CNc2ccc3c(c2)ncn3CC)cc1`?
MBNL1 CUG block: 5%; PLK1 PBD block: -2%; VDR inh: 8%

How did CN(CC(=O)Nc1ccc(N2CCOCC2)cc1)C(=O)C12CC3CC(CC(C3)C1)C2 do in these assays?
hERG WT inh: 1; PLK1 PBD block: -9%; VDR inh: -12%; KCNH2 3.1 block: -73*

How did Cc1ccc(-c2csc(NC(=O)Cc3ccc(F)cc3)n2)o1 do in these assays?
MBNL1 CUG block: 2%; hERG WT inh: -3; PLK1 PBD block: 24µM*; VDR inh: inconclusive; CBFb RUNX1 block: -12%; KCNH2 3.1 block: 5

Results for O=C(/C=C/c1cc([N+](=O)[O-])ccc1OC(F)F)Nc1cccc(OC(F)F)c1 ?
MBNL1 CUG block: 3%; hERG WT inh: -158*; PLK1 PBD block: -12%; VDR inh: -22%; CBFb RUNX1 block: -2%; KCNH2 3.1 block: -4

Results for O=S(=O)(Nc1ccc(-c2ccc(N3CCCCC3)nn2)cc1)c1ccc(OC(F)(F)F)cc1 ?
VDR inh: 21%

How did NC(=O)c1ccsc1NC(=O)COc1ccccc1 do in these assays?
MBNL1 CUG block: 12%; hERG WT inh: 9; PLK1 PBD block: 15µM*; VDR inh: -17%; CBFb RUNX1 block: 3%; KCNH2 3.1 block: 11

Results for CCOc1ccc(OCC)c(NS(=O)(=O)c2c(C(=O)N3CCCCCC3)c(C)n(C)c2C)c1 ?
VDR inh: 9%

What do the screens show for `Cc1cccc(C)c1OCC(O)CN1CCN(c2ccccn2)CC1` (centres undefined)?
MBNL1 CUG block: -1%; hERG WT inh: 1; PLK1 PBD block: -11%; VDR inh: -10%; CBFb RUNX1 block: -6%; KCNH2 3.1 block: -8

Results for Cc1ccccc1Oc1cc(-n2ncc(Cl)c(Cl)c2=O)ncn1 ?
hERG WT inh: 0; PLK1 PBD block: 5.3µM*; VDR inh: inconclusive; CBFb RUNX1 block: 4%; KCNH2 3.1 block: -17

Results for Cc1ccc2nc(N)[nH]c(=O)c2c1Sc1ccncc1 ?
VDR inh: -1%

What do the screens show for `COc1ccc(-c2nc3ccc(NC(C)=O)cc3c(=O)n2Cc2ccccc2)cc1COc1ccc(NC(C)=O)cc1`?
VDR inh: -9%

Results for CC(=O)c1cccc(Nc2nc(-c3sc(N)nc3C)cs2)c1 ?
MBNL1 CUG block: 7%; hERG WT inh: 0; PLK1 PBD block: 21µM*; VDR inh: inconclusive; KCNH2 3.1 block: 0

Results for Cn1c(=S)c2[nH]c(SCCC(C)(C)C)nc2n(C)c1=O ?
hERG WT inh: -115*; PLK1 PBD block: -16%; VDR inh: -30%; KCNH2 3.1 block: -49

What do the screens show for `CCNS(=O)(=O)c1ccc(OCCNS(C)(=O)=O)cc1`?
MBNL1 CUG block: 3%; hERG WT inh: -7; PLK1 PBD block: -9%; VDR inh: 30%; CBFb RUNX1 block: inconclusive; KCNH2 3.1 block: 13

What do the screens show for `COc1ccc(NC(=S)NNc2ccc(C(=O)O)cc2)cc1`?
MBNL1 CUG block: inconclusive; hERG WT inh: -9; PLK1 PBD block: inconclusive; VDR inh: 32µM*; KCNH2 3.1 block: 1

How did COc1cccc(CN2C(=O)NC3(CCCCCC3)C2=O)c1 do in these assays?
MBNL1 CUG block: 1%; hERG WT inh: -6; PLK1 PBD block: -2%; VDR inh: 6%; KCNH2 3.1 block: -6

What do the screens show for `CCOC(=O)c1c(C)[nH]c(C(=O)/C(C#N)=C/c2ccc(OC)c(OC)c2)c1C`?
hERG WT inh: 4; PLK1 PBD block: 17µM*; VDR inh: -22%; CBFb RUNX1 block: 3%; KCNH2 3.1 block: 11

Results for O=C(COc1ccccc1Cl)NNC(=O)Cn1[nH]c(=O)c2ccccc2c1=O ?
hERG WT inh: 0; PLK1 PBD block: -2%; VDR inh: 1%; KCNH2 3.1 block: 7

Results for CCN(CCCNC(=O)CCc1nc(-c2ccc(C)cc2)no1)c1cccc(C)c1 ?
MBNL1 CUG block: -9%; hERG WT inh: 1; PLK1 PBD block: 24µM*; VDR inh: -15%; CBFb RUNX1 block: -1%; KCNH2 3.1 block: 0

What do the screens show for `O=S(=O)(NCCNC/C=C/c1ccc(Br)cc1)c1cccc2cnccc12`?
VDR inh: 5%; CBFb RUNX1 block: -4%

Results for Cc1cccc(CCNC(=O)c2sc3nc4n(c(=O)c3c2C)CCCC4)c1 ?
VDR inh: -3%

Results for CSC1=NSC2=NC(=O)/C(=C/c3coc4ccccc4c3=O)C(=N)N12 ?
MBNL1 CUG block: inconclusive; hERG WT inh: 25; PLK1 PBD block: 21µM*; VDR inh: 50µM*; CBFb RUNX1 block: -8%; KCNH2 3.1 block: -1

Results for Cc1ccc2[nH]c(CSc3nnc(NC(=O)COc4ccccc4F)s3)cc(=O)c2c1 ?
VDR inh: 11%

How did Cc1ccc(CCNC(=O)c2ccc(CSCc3ccccc3Cl)o2)cc1 do in these assays?
VDR inh: 1%
